Measurements: PubChem BioAssay AID1159580 (chemical genetic matrix, 2015)
In all, about 5,500 compounds went through this assay and about 2,000 (36%) were called active. Inconclusive results (about 18%) are left out. Rule as the data show it: active = normalized growth mostly below about 0.91 (no sharp cut-off); inconclusive = no clear call, values can overlap the other calls; inactive = mostly above about 0.92. The list shows a part of the results.

Assay: chemical genetic growth profiling, strain panel (AID 1159580);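 also: tested at 20 µM; growth read once vehicle control cultures reached saturation at 30 °C; 1 = growth at the plate median or of vehicle wells; lower values mean less growth of the strain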
Conditions: S. cerevisiae deletion strains, growth OD
[1] = locus YAR019C, strain CDC15, hits give low values
[2] = locus YBL105C, strain PKC1, hits give low values
[3] = locus YBR135W, strain CKS1, hits give low values
[4] = locus YBR136W, strain MEC1, hits give low values
[5] = locus YBR160W, strain CDC28, hits give low values
[6] = locus YDL017W, strain CDC7, hits give low values
[7] = locus YDL028C, strain MPS1, hits give low values
[8] = locus YDL101C, strain DUN1, hits give low values
[9] = locus YDL108W, strain KIN28, hits give low values
[10] = locus YDL132W, strain cdc53, hits give low values
[11] = locus YDL214C, strain PRR2, hits give low values
[12] = locus YDR052C, strain DBF4, hits give low values
[13] = locus YDR054C, strain cdc34, hits give low values
[14] = locus YDR226W, strain ADK1, hits give low values
[15] = locus YDR477W, strain SNF1, hits give low values
[16] = locus YER123W, strain YCK3, hits give low values
[17] = locus YER133W, strain GLC7, hits give low values
[18] = locus YFL009W, strain cdc4, hits give low values
[19] = locus YFL029C, strain CAK1, hits give low values
[20] = locus YFR003C, strain YPI1, hits give low values
[21] = locus YFR019W, strain FAB1, hits give low values
[22] = locus YFR028C, strain CDC14, hits give low values
[23] = locus YGR040W, strain KSS1, hits give low values
[24] = locus YGR052W, strain FMP48, hits give low values
[25] = locus YGR092W, strain DBF2, hits give low values
[26] = locus YHR030C, strain SLT2, hits give low values
[27] = locus YHR079C, strain IRE1, hits give low values
[28] = locus YHR082C, strain KSP1, hits give low values
[29] = locus YHR205W, strain SCH9, hits give low values
[30] = locus YIL147C, strain SLN1, hits give low values
[31] = locus YJL095W, strain BCK1, hits give low values
[32] = locus YJL128C, strain PBS2, hits give low values
[33] = locus YJL157C, strain FAR1, hits give low values
[34] = locus YJR016C, strain ILV3, hits give low values
[35] = locus YJR066W, strain TOR1 (second series), hits give low values
[36] = locus YJR066W, strain TOR1, hits give low values
[37] = locus YKL048C, strain ELM1, hits give low values
[38] = locus YKL067W, strain YNK1, hits give low values
[39] = locus YKL101W, strain HSL1, hits give low values
[40] = locus YKL193C, strain SDS22, hits give low values
[41] = locus YKL203C, strain TOR2, hits give low values
[42] = locus YLR113W, strain HOG1, hits give low values
[43] = locus YLR133W, strain CKI1, hits give low values
[44] = locus YLR403W, strain SFP1, hits give low values
[45] = locus YML070W, strain DAK1, hits give low values
[46] = locus YMR001C, strain CDC5, hits give low values
[47] = locus YMR205C, strain PFK2 (second series), hits give low values
[48] = locus YMR277W, strain FCP1, hits give low values
[49] = locus YNL006W, strain LST8, hits give low values
[50] = locus YNL020C, strain ARK1, hits give low values
[51] = locus YNL161W, strain CBK1, hits give low values
[52] = locus YNL183C, strain NPR1, hits give low values
[53] = locus YNL207W, strain RIO2, hits give low values
[54] = locus YNL222W, strain SSU72, hits give low values
[55] = locus YNL307C, strain MCK1 (second series), hits give low values
[56] = locus YOL078W, strain AVO1, hits give low values
[57] = locus YOL136C, strain PFK27, hits give low values
[58] = locus YOR061W, strain CKA2, hits give low values
[59] = locus YOR119C, strain RIO1, hits give low values
[60] = locus YOR231W, strain MKK1, hits give low values
[61] = locus YOR329C, strain SCD5, hits give low values
[62] = locus YPL031C, strain PHO85, hits give low values
[63] = locus YPL153C, strain RAD53, hits give low values
[64] = locus YPL204W, strain HRR25, hits give low values
[65] = locus YPL209C, strain IPL1, hits give low values
[66] = locus YPL256C, strain CLN2, hits give low values
[67] = locus YPR025C, strain CCL1, hits give low values
[68] = locus YPR106W, strain ISR1, hits give low values
[69] = locus YPR111W, strain DBF20, hits give low values
[70] = strain NNK1, hits give low values
[71] = strain TSCII, hits give low values

Measured: normalized growth

O=S(=O)(Nc1cc(C(F)(F)F)cc(C(F)(F)F)c1)c1ccc(Cl)s1
active: [12] 0.891 | [21] 0.772 | [25] 0.369 | [26] 0.246 | [27] 0.51 | [28] 0.48 | [37] 0.701 | [39] 0.685 | [42] 0.55 | [57] 0.67 | [60] 0.558 | [63] 0.617 | [64] 0.628 | [66] 0.475
inactive: [1] 0.927 | [2] 0.921 | [3] 0.93 | [4] 0.922 | [5] 0.923 | [6] 0.925 | [7] 0.928 | [8] 0.942 | [9] 0.939 | [10] 0.925 | [11] 0.818 | [13] 0.926 | [14] 0.914 | [15] 0.808 | [16] 0.622 | [17] 0.83 | [18] 0.92 | [19] 0.928 | [20] 0.927 | [22] 0.927 | [23] 0.835 | [24] 0.619 | [29] 0.808 | [30] 0.927 | [31] 0.605 | [32] 0.906 | [33] 0.802 | [34] 0.921 | [35] 0.856 | [36] 0.668 | [38] 0.841 | [40] 0.933 | [41] 0.786 | [43] 0.772 | [44] 0.837 | [45] 0.718 | [46] 0.93 | [47] 0.852 | [48] 0.931 | [49] 0.941 | [50] 0.726 | [51] 0.927 | [52] 0.568 | [53] 0.914 | [54] 0.934 | [55] 0.645 | [56] 0.923 | [58] 0.836 | [59] 0.838 | [61] 0.927 | [62] 0.706 | [65] 0.927 | [67] 0.929 | [68] 0.934 | [69] 0.923 | [70] 0.919 | [71] 0.917

COC(=O)c1sccc1S(=O)(=O)Nc1cc(C(F)(F)F)cc(C(F)(F)F)c1
inactive: [1] 0.973 | [2] 0.967 | [3] 0.974 | [4] 0.974 | [5] 0.962 | [6] 0.973 | [7] 0.979 | [8] 0.957 | [9] 0.97 | [10] 0.967 | [11] 0.962 | [12] 0.969 | [13] 0.98 | [14] 0.971 | [15] 0.985 | [16] 0.936 | [17] 0.981 | [18] 0.965 | [19] 0.965 | [20] 0.974 | [21] 0.955 | [22] 0.962 | [23] 0.971 | [24] 1.03 | [25] 0.977 | [26] 1.07 | [27] 1.02 | [28] 1.06 | [29] 0.947 | [30] 0.978 | [31] 1.01 | [32] 0.9 | [33] 0.963 | [34] 0.97 | [35] 0.942 | [36] 1.07 | [37] 0.95 | [38] 0.956 | [39] 0.958 | [40] 0.969 | [41] 1.04 | [42] 0.902 | [43] 0.962 | [44] 0.966 | [45] 0.935 | [46] 0.972 | [47] 0.946 | [48] 0.971 | [49] 0.985 | [50] 0.956 | [51] 0.967 | [52] 0.997 | [53] 0.97 | [54] 0.961 | [55] 0.943 | [56] 0.971 | [57] 0.938 | [58] 0.955 | [59] 1.05 | [60] 0.934 | [61] 0.972 | [62] 0.987 | [63] 0.973 | [64] 0.97 | [65] 0.965 | [66] 0.967 | [67] 0.969 | [68] 0.955 | [69] 0.938 | [70] 0.974 | [71] 0.972
